Outcome and AC50 data for 8 compounds are collected here from PubChem BioAssay (EPA / NIEHS).

What is called AC50 is the concentration giving half of the maximal activity seen.

Molecules are shown by their SMILES. Results filed as inconclusive are left out. A structure can be active in one record and inactive in another. The source made the active and inactive calls. Rule for the calls, unless noted: active = hit-call score of the fitted dose curve at least 0.9, where 1 is the maximum; inactive = score below 0.9.

Assay [1] addresses Estrogen-related receptor gamma (Homo sapiens) (UniProt P62508). Kind of assay: ATG_ERRg_TRANS: Attagene TRANS-FACTORIAL HepG2 Assay for human Estrogen-Related Receptor gamma (ERRg) (AID 2282977; active = hit-call score of the fitted dose curve at least 0.9, where 1 is the maximum;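 note: hits increase reporter signal over DMSO so potencies reflect activators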). The conditions noted are these: HepG2 Attagene TRANS reporter, ERRg transactivation. Put shortly:
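Transient HepG2 transfectants, 24 h compound exposure, GAL4-UAS reporter mRNA by RT-PCR/6-FAM labelling/capillary electrophoresis; positive direction vs DMSO.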

Assay [2] deals with Glucocorticoid receptor (Homo sapiens) (UniProt P04150). Kind of assay: ATG_GR_TRANS: Attagene TRANS-FACTORIAL HepG2 Assay for human Glucocorticoid Receptor (GR) (AID 2282978; active = hit-call score of the fitted dose curve at least 0.9, where 1 is the maximum;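 note: activators score as hits since higher reporter transcript over DMSO is fitted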). To be noted: HepG2 Attagene TRANS GR reporter, mRNA transcription. Put shortly:
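HepG2 transient transfection, multiple reporter units, GAL4-UAS under NR-GAL4 chimera control. 24 h treatment. Reporter mRNA by RT-PCR/CE fluorescence, DMSO as negative control.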

Assay [3] has as its target Bile acid receptor (Homo sapiens) (UniProt Q96RI1). Kind of assay: ATG_FXR_TRANS: Attagene TRANS-FACTORIAL HepG2 Assay for Farnesoid X Receptor (FXR) (AID 2282979; active = hit-call score of the fitted dose curve at least 0.9, where 1 is the maximum;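 note: hits raise reporter mRNA above DMSO so AC50 marks FXR activation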). To be noted: HepG2 Attagene TRANS FXR-GAL4 reporter transcription. A digest of the protocol:
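HepG2 cells were transiently transfected with GAL4-UAS reporters driven by chimeric NR-Gal4 proteins and dosed for 24 h. Reporter mRNA was quantified by RT-PCR, fluorescent labelling, HpaI digestion and capillary electrophoresis, with gain of signal scored versus DMSO.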

Assay [4] deals with Transcriptional activator Myb (Homo sapiens) (UniProt P10242). In words: ATG_Myb_CIS: Attagene CIS-FACTORIAL HepG2 Assay for human Myeloblastosis (Myb) Proto-Oncogene Transcription Factor (AID 2282986). The conditions noted are these: HepG2 Attagene CIS-FACTORIAL Myb reporter transcription; actives raise or lower the signal. A digest of the protocol:
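Multiplexed cis-reporter system in HepG2: transient transfection, 24 h treatment, mRNA readout by RT-PCR and capillary electrophoresis. Both increases and decreases are scored versus DMSO negative control.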

Assay [5] has as its target Nuclear respiratory factor 1 (Homo sapiens) (UniProt Q16656). In words: ATG_NRF1_CIS: Attagene CIS-FACTORIAL HepG2 Assay for human Nuclear Respiratory Factor 1 (NRF1) Orphan Gene (AID 2282987). The conditions noted are these: HepG2 NRF1 cis-element reporter, Attagene multiplex; actives raise or lower the signal. A digest of the protocol: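 Endogenous factor activity was captured via cis-element-driven reporter transcripts in HepG2 cells. Following 24 h chemical treatment, transcripts were quantified by RT-PCR and capillary electrophoresis.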

The nature of assay [6]: ATG_NFI_CIS: Attagene CIS-FACTORIAL HepG2 Assay for human Nuclear Factor I (NFI) (AID 2282989). To be noted: HepG2 cis-regulatory reporter, NFI response element transcription; actives raise or lower the signal. A digest of the protocol:
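After transient transfection of HepG2 with cis-promoter reporter constructs and 24 h dosing, RNA is reverse-transcribed, amplified, 6-FAM end-labelled and HpaI-digested before capillary analysis. Bidirectional curve fitting against DMSO.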

Assay [7] concerns the target Myc proto-oncogene protein (Homo sapiens) (UniProt P01106). In words: ATG_Myc_CIS: Attagene CIS-FACTORIAL HepG2 Assay for human Myelocytomatosis (Myc) Proto-Oncogene Transcription Factor (AID 2282990). To be noted: HepG2, Attagene cis-reporter transcription factor activity; actives raise or lower the signal. Put shortly:
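HepG2 cells transiently transfected with multiple cis-promoter-driven reporter transcription units, so endogenous TF activity is read. After 24 h compound exposure, reporter mRNA was quantified by RT-PCR, 6-FAM labelling, HpaI digestion and capillary electrophoresis; bidirectional fit versus DMSO.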

The nature of assay [8]: ATG_NF_kB_CIS: Attagene CIS-FACTORIAL HepG2 Assay for human Nuclear Factor Kappa B (NF-kB) (AID 2282991). The conditions noted are these: HepG2 Attagene cis-factorial NF-kB reporter mRNA; actives raise or lower the signal. A digest of the protocol: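 After 24 h compound incubation, transfected HepG2 cells yield total RNA; reporter cDNA is PCR-amplified, end-labelled with 6-FAM, HpaI-digested and analysed on a genetic analyser. Endogenous factor activity, DMSO-referenced bidirectional fit.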

A short description of assay [9]: ATG_NRF2_ARE_CIS: Attagene CIS-FACTORIAL HepG2 Assay for human Nuclear Factor Erythroid 2 Related Factor 2 (NFR2) response to Antioxidant Response Elements (ARE) (AID 2282992). To be noted: HepG2 Attagene ARE/NRF2 reporter, transcription factor activity; actives raise or lower the signal. A digest of the protocol: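 Cis-factorial assay: transfected HepG2 reporter library, 24 h dosing, mRNA readout via RT-PCR/CE; DMSO-referenced bidirectional analysis.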

Assay [10] can be described thus: ATG_Oct_MLP_CIS: Attagene CIS-FACTORIAL HepG2 Assay for human Octamer-Binding Transcription Factor (Oct) (AID 2282993). To be noted: HepG2 Attagene cis-factorial Oct reporter, mRNA; actives raise or lower the signal. A digest of the protocol: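 Cells of the HepG2 line express promoter-controlled reporter sequences whose mRNA levels, after 24 h treatment, are measured by RT-PCR and capillary electrophoresis. Increases and decreases are scored relative to DMSO.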

The target in assay [11] is Cellular tumor antigen p53 (Homo sapiens) (UniProt P04637). In words: ATG_p53_CIS: Attagene CIS-FACTORIAL HepG2 Assay for human p53 Transcription Factor (AID 2282994). The conditions noted are these: HepG2 p53 cis-element reporter, Attagene mRNA; actives raise or lower the signal. A digest of the protocol:
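Using HepG2 hepatoma cells carrying cis-acting multiplexed reporters, mRNA induction is detected after a 24 h exposure. Gain- and loss-of-signal responses are fitted relative to DMSO-treated cells.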

Assay [12] deals with Oxysterols receptor LXR-alpha (Homo sapiens) (UniProt Q13133). Kind of assay: ATG_LXRa_TRANS: Attagene TRANS-FACTORIAL HepG2 Assay for human Liver X Receptor alpha (LXRa) (AID 2282980; active = hit-call score of the fitted dose curve at least 0.9, where 1 is the maximum). To be noted: HepG2 Attagene TRANS reporter, LXRa transactivation. Put shortly: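 HepG2 cells transiently transfected with GAL4-UAS reporter units for chimeric NR-Gal4 proteins, exposed to chemicals for 24 h. Reporter mRNA quantified by RT-PCR and capillary electrophoresis; gain of signal fitted relative to DMSO.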
Chain of Oxysterols receptor LXR-alpha (Homo sapiens) (Q13133 whole entry, looked up, the tested form may be a part): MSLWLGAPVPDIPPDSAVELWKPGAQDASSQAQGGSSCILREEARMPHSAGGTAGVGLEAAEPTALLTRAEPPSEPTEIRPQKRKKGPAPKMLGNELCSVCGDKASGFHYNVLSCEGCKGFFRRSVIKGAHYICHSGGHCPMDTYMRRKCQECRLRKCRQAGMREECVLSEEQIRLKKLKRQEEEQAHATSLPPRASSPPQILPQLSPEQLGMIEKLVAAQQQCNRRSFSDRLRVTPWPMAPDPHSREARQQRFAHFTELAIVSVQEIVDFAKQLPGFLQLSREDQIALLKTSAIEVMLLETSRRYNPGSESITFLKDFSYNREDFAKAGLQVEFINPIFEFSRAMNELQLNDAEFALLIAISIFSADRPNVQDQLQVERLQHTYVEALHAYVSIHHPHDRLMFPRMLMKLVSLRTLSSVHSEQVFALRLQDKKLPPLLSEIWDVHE

Assay [13] deals with Oxysterols receptor LXR-beta (Homo sapiens) (UniProt P55055). Kind of assay: ATG_LXRb_TRANS: Attagene TRANS-FACTORIAL HepG2 Assay for human Liver X Receptor beta (LXRb) (AID 2282981; active = hit-call score of the fitted dose curve at least 0.9, where 1 is the maximum). The conditions noted are these: HepG2 Attagene TRANS GAL4-LXRb reporter, mRNA. Put shortly: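 HepG2 cells transiently transfected with multiple reporter transcription units carrying chimeric NR-Gal4 proteins acting on GAL4-UAS reporters; compound exposure 24 h. Reporter mRNA quantified by RT-PCR, 6-FAM labelling, HpaI digestion and capillary electrophoresis; gain of signal versus DMSO.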
Chain of Oxysterols receptor LXR-beta (Homo sapiens) (P55055 whole entry, looked up, the tested form may be a part): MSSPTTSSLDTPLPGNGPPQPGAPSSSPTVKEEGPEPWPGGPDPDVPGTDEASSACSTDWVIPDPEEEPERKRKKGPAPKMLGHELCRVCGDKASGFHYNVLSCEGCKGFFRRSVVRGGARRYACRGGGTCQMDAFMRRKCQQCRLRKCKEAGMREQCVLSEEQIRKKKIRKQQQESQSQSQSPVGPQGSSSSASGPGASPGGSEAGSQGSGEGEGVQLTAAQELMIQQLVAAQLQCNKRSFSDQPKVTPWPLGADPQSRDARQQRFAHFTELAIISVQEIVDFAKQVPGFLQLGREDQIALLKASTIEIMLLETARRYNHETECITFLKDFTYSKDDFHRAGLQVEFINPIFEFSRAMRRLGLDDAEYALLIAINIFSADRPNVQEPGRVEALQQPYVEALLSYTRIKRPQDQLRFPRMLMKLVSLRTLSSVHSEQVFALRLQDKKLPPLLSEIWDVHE

Assay [14] deals with Hepatocyte nuclear factor 4-alpha (Homo sapiens) (UniProt P41235). In words: ATG_HNF4a_TRANS: Attagene TRANS-FACTORIAL HepG2 Assay for human Hepatocyte Nuclear Factor 4 alpha (HNF4a) (AID 2282982; active = hit-call score of the fitted dose curve at least 0.9, where 1 is the maximum). The conditions noted are these: HepG2 HNF4a transactivation reporter, mRNA readout. A digest of the protocol: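 HepG2 cells transiently transfected with multiplexed GAL4-UAS reporter units responsive to chimeric NR-GAL4 proteins; compound exposure 24 h. Reporter mRNA quantified by RT-PCR, 6-FAM labelling, HpaI digestion and capillary electrophoresis; gain of signal versus DMSO baseline.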

Assay [15] in a line: ATG_M_06_TRANS: Attagene TRANS-FACTORIAL HepG2 Assay for M06 Transcription Factor (Internal Marker) (AID 2282983; active = hit-call score of the fitted dose curve at least 0.9, where 1 is the maximum;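 note: reporter transcript level by RT-PCR then capillary electrophoresis fluorescence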). To be noted: HepG2 Attagene TRANS M06 internal marker reporter. A digest of the protocol: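 HepG2 cells transiently transfected with GAL4-UAS multiple reporter units, dosed 24 h. Reporter RNA reverse-transcribed, PCR-amplified, 6-FAM-labeled, HpaI-digested and quantified by capillary electrophoresis; this internal-marker signal fitted upward relative to DMSO.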

The nature of assay [16]: ATG_M_32_TRANS: Attagene TRANS-FACTORIAL HepG2 Assay for M32 Transcription Factor (Internal Marker) (AID 2282984; active = hit-call score of the fitted dose curve at least 0.9, where 1 is the maximum;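 note: transcript level of a background control reporter unit measured by RT-PCR and capillary electrophoresis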). To be noted: HepG2 Attagene TRANS M32 internal marker reporter. A digest of the protocol:
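HepG2 cells transiently transfected with multiple GAL4-UAS reporter transcription units, dosed for 24 hours; reporter mRNA quantified by RT-PCR, 6-FAM primer extension, HpaI digestion and capillary electrophoresis. Gain-of-signal fitted versus DMSO baseline; internal background-control marker.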

Assay [17] concerns the target Nuclear receptor subfamily 4 group A member 2 (Homo sapiens) (UniProt P43354). In words: ATG_NURR1_TRANS: Attagene TRANS-FACTORIAL HepG2 Assay for human Nuclear Receptor Related Protein 1 (NURR1) (AID 2282985; active = hit-call score of the fitted dose curve at least 0.9, where 1 is the maximum). To be noted: HepG2 Attagene TRANS reporter, mRNA readout. A digest of the protocol: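 HepG2 cells transiently transfected with GAL4-UAS reporter units and chimeric NR-Gal4 constructs; chemical exposure 24 h. Reporter mRNA quantified by RT-PCR, fluorescent labelling and capillary electrophoresis; gain of signal fitted relative to DMSO baseline.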

Assay [18] can be described thus: BSK_3C_TissueFactor: BioMAP Diversity Plus: 3C Assay for Tissue Factor Biomarker Activity (AID 2282997). The conditions noted are these: BioMAP 3C HUVEC, tissue factor biomarker readout; actives raise or lower the signal. Put shortly: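 HUVEC were treated 24 h, then surface tissue factor measured by ELISA and fitted bidirectionally against DMSO. Parallel SRB total-protein staining assessed overt cytotoxicity at the same time point.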

A short description of assay [19]: BSK_3C_uPAR: BioMAP Diversity Plus: 3C Assay for Urokinase-type plasminogen activator receptor (uPAR) Biomarker Activity (AID 2282998). To be noted: BioMAP 3C HUVEC, uPAR biomarker ELISA; actives raise or lower the signal. A digest of the protocol:
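Endothelial primary cells of human umbilical vein origin received test chemical; 24 h later uPAR was assayed by ELISA. Fitting was bidirectional, DMSO as negative control.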
(ELISA stands for enzyme-linked immunosorbent assay.)

Chain of Cellular tumor antigen p53 (Homo sapiens) (P04637 whole entry, looked up): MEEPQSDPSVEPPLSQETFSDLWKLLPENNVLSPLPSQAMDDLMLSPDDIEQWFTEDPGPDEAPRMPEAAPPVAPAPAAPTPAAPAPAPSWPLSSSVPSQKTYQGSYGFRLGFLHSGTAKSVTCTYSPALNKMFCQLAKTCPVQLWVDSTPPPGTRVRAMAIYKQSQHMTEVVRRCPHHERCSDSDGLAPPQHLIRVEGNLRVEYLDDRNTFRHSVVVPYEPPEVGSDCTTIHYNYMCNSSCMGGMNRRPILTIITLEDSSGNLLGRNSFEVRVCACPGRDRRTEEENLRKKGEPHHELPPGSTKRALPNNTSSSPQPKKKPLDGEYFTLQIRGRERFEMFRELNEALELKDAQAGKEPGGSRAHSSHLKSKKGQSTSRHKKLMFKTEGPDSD
Chain of Estrogen-related receptor gamma (Homo sapiens) (P62508 whole entry, looked up, the tested form may be a part): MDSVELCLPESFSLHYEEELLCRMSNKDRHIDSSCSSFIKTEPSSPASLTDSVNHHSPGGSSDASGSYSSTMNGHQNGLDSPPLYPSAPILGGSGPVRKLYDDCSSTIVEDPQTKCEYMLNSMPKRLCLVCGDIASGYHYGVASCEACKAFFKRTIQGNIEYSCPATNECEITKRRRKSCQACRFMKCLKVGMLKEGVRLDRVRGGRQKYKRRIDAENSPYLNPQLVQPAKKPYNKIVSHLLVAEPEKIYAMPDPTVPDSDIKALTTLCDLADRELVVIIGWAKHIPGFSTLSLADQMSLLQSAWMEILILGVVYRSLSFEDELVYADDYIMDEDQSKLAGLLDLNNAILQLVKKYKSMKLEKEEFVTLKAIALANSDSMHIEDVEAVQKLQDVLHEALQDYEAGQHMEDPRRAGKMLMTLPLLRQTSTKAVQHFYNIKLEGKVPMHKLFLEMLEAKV
Chain of Nuclear respiratory factor 1 (Homo sapiens) (Q16656 whole entry, looked up): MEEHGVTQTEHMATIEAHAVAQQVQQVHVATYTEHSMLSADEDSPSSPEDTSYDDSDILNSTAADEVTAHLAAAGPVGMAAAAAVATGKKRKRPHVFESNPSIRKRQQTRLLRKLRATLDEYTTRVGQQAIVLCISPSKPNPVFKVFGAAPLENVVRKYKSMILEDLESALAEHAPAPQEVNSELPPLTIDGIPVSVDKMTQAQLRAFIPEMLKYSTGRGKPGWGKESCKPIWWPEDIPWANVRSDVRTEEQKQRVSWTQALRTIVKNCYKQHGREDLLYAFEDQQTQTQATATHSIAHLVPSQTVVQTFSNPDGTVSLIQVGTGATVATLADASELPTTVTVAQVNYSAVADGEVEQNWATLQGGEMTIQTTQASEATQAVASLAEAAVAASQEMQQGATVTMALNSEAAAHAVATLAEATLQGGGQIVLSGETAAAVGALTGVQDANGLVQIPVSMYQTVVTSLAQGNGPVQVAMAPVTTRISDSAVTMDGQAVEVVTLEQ
Chain of Nuclear receptor subfamily 4 group A member 2 (Homo sapiens) (P43354 whole entry, looked up, the tested form may be a part): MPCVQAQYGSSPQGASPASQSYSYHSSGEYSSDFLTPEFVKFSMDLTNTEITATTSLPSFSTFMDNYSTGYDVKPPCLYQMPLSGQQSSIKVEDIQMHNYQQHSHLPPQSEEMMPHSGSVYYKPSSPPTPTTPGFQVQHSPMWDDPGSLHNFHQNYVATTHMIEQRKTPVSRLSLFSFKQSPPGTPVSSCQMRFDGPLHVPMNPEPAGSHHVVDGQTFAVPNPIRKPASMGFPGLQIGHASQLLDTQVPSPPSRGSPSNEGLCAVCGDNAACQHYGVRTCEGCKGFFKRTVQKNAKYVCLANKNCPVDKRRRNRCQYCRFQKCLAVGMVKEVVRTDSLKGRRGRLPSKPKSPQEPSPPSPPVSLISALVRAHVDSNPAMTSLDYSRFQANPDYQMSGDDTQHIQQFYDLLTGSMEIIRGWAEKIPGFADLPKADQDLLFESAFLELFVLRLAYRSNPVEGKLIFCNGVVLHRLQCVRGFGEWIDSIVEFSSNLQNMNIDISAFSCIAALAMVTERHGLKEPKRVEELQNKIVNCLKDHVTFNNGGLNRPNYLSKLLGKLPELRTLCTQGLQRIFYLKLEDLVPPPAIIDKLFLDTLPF
Chain of Transcriptional activator Myb (Homo sapiens) (P10242 whole entry, looked up): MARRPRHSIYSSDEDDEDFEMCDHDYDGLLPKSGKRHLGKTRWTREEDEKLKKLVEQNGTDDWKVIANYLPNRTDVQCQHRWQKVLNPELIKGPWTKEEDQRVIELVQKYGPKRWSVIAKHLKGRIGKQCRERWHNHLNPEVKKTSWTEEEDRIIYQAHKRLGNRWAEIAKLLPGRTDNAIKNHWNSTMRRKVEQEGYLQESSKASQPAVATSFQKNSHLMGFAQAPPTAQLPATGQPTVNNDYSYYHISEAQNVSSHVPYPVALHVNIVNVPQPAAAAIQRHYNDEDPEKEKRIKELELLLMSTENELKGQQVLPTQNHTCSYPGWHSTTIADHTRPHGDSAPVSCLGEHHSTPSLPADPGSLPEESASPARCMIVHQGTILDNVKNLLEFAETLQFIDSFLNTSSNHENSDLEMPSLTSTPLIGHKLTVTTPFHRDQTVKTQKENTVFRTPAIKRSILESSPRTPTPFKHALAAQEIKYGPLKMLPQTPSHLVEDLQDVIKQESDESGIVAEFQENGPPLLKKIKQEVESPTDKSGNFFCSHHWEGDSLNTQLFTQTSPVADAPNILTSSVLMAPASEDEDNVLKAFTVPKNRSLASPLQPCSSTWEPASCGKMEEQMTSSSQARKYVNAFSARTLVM
Chain of Glucocorticoid receptor (Homo sapiens) (P04150 whole entry, looked up, the tested form may be a part): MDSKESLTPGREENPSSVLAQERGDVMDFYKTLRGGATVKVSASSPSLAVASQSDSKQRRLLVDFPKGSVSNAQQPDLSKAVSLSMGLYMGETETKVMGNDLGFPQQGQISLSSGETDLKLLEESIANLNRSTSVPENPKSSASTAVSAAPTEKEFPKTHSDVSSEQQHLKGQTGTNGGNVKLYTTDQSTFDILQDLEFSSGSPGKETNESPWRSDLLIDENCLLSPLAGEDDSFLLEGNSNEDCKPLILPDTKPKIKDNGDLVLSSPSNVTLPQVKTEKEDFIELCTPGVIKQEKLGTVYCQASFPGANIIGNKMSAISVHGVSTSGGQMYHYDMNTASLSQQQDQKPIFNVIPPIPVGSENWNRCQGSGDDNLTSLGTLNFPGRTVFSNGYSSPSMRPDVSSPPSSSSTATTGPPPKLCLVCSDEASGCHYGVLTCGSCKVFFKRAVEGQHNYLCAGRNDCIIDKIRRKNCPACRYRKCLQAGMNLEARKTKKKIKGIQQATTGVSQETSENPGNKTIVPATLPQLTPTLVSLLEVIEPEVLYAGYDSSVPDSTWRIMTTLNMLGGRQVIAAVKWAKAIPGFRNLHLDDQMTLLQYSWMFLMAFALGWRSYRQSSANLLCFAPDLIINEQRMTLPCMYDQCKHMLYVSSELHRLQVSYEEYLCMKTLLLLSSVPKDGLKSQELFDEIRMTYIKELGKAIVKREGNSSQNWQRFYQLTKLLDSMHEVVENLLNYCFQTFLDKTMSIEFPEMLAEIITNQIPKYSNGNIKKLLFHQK
Chain of Bile acid receptor (Homo sapiens) (Q96RI1 whole entry, looked up, the tested form may be a part): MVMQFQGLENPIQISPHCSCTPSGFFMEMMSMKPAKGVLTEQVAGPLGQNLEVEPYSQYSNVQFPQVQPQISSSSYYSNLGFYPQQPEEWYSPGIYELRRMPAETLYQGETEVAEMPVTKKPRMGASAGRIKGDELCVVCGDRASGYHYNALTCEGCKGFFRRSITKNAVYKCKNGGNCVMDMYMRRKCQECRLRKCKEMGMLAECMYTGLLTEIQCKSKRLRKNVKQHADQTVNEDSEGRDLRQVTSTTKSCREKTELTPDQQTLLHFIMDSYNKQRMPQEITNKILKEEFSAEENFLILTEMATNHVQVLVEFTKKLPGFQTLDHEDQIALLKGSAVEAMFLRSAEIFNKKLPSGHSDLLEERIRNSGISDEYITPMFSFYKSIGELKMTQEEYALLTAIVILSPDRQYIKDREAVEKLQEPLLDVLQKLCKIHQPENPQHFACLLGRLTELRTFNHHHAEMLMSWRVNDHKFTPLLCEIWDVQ

In the case of `CSc1ccc(O)cc1C`, the compound was classed as inactive in assay [1], in assay [2], in assay [3], in assay [4], in [5] and in assay [6]. In addition, the compound was called inactive in assay [7], in [8], in [9], in assay [10] and in [11].
With `OCC(F)(F)C(F)(F)C(F)(F)C(F)(F)C(F)(F)C(F)(F)C(F)(F)C(F)(F)CO`, the compound was called inactive in assay [2], in [3], in assay [13], in [14], in assay [15] and in assay [16]. The call in assay [17], in [4], in assay [5], in [6], in assay [7] and in assay [8] was inactive. Moreover, the call in assay [9], in [10], in assay [11], in assay [18] and in assay [19] was inactive. In addition, the AC50 in assay [12] was 10.5 µM (active); in assay [19], 7.66 µM (active).
With `CCCCCCCCCCCCCCCCC`, the call in assay [1], in assay [12], in assay [13], in assay [14], in [15] and in [16] was inactive. The result in assay [4], in assay [5], in assay [6], in assay [7], in [8] and in [9] was inactive. Also, the result in assay [10] and in assay [11] was inactive.
For `C[C@]12CC[C@H]3C(=CCc4cc(O)ccc43)[C@@H]1CCC2=O`, the call in [2], in assay [3], in [12], in [13], in assay [14] and in [15] was inactive. Further, the outcome in assay [16], in assay [17], in assay [4], in assay [5], in [6] and in assay [7] was inactive. Moreover, the result in [9], in [10], in assay [18] and in assay [19] was inactive.
As to `O=C(c1ccccc1)c1ccc(O)cc1O`, the call in [2], in [3], in assay [12], in assay [13], in [14] and in assay [15] was inactive. The result in [16], in assay [17], in [4], in [5], in [6] and in assay [7] was inactive. Moreover, the outcome in assay [8], in assay [11], in assay [18] and in [19] was inactive. Moreover, the AC50 in assay [9] is 66.8 µM (active).
`O=S(=O)(OCC(F)(F)F)C(F)(F)C(F)(F)C(F)(F)C(F)(F)F`: the compound was called inactive in [1], in [2], in assay [3], in assay [12], in assay [14] and in assay [15]. The call in [16], in assay [4], in assay [5], in [6], in assay [7] and in assay [10] was inactive. The outcome in [18] and in assay [19] was inactive. Further, the AC50 is 65.2 µM (active) in [17]; 62.7 µM (active) in assay [8]; 45.6 µM (active) in [9]; 89.1 µM (active) in assay [11]; 38.5 µM (active) in assay [19].
In the case of `C[Si](Cl)(Cl)CCC(F)(F)C(F)(F)C(F)(F)C(F)(F)C(F)(F)C(F)(F)F`, the compound was called inactive in assay [2], in [3], in assay [12], in [13], in [14] and in assay [15]. The call in assay [16], in [17], in assay [4], in assay [5], in [6] and in [7] was inactive. For the same compound, the compound was classed as inactive in [8], in assay [9], in assay [10], in [11], in [18] and in assay [19].
As for `CCOC(C=C(C)CCC=C(C)C)OCC`, the call in assay [1], in [14], in assay [16], in assay [17], in assay [4] and in assay [5] was inactive. For the same compound, the outcome in assay [6], in assay [7] and in assay [8] was inactive. The AC50 in assay [9] was 46.5 µM (active); in assay [18] it was 30.9 µM (active); in assay [19] it was 31.3 µM (active).
